Screening data: PubChem, National Center for Advancing Translational Sciences (NCATS)
This is a sample that favours compounds with a hit; in the whole collection about 6.2% have one here.
HT1080-NT tox: kills 2HG-producing HT-1080-NT fibrosarcoma cells; HT-1080-NT fibrosarcoma viability, CellTiter-Glo ATP luminescence, 48 h; Potency, µM (top dose mostly 46.1 µM), without a hit: at the highest dose activity, negative = less viability, actives largely listed as cytotoxic; 360,000 tested, 1.6% active;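 also: NT is the 2HG producing partner of a matched IDH1 knockdown line; 0% = DMSO-treated cells and -100% = media-only wells without cells; nearly all actives have a fitted effect of over 55% in size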
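Read-out is CellTiter-Glo luminescence after 10 minutes at room temperature, following 48 hours' compound treatment of HT-1080-NT cells (750 cells/well, RPMI, 5% FBS, 37 degrees C).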
HT1080 IDH1KD tx: toxicity to HT-1080 IDH1 knockdown cells (counter line). HT-1080 IDH1 knockdown viability, ATP luminescence, 48 h. Potency, µM (highest dose often 46.1 µM), inactives show at the highest dose activity, negative = toxicity, usual class: cytotoxic. 360,000 tested, 2% active. AID 686971;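 also: 0% = DMSO wells and -100% = cell-free medium wells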
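After a 2 h attachment period, IDH1KD HT-1080 cells took pin-transferred compound for 48 h at 37 °C; ATP-based luminescence after 10 min room-temperature reagent incubation reported viability.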
KB-3-1 cytotox: kills parental KB-3-1 adenocarcinoma cells; KB-3-1 viability, CellTiter-Glo ATP luminescence, 72 h; Potency, µM (titrated, usually from 46.1 µM), usual class: cytotoxic; 400,000 tested, 1.4% active; AID 1347075; also: % is scaled to controls: 0 for no effect and ±100 for the full control effect; nearly all actives have a fitted effect of over 60% in size
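Viability of parental KB-3-1 cells, measured by CellTiter-Glo luminescence, followed a 72 h incubation at 37 °C with pinned compounds in phenol-red-free DMEM containing 10% FBS.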
KB-V1 MDR tox: KB-V1 MDR subline cytotoxicity | KB-V1 MDR cells viability, CellTiter-Glo, 72 h | Potency, µM (titrated, usually from 46.1 µM), actives largely listed as cytotoxic | 400,000 tested, 3.4% active; also: % is scaled to controls: 0 for no effect and ±100 for the full control effect; nearly all actives have a fitted effect of over 60% in size
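Potencies derive from concentration-effect curves fitted to normalized luminescence (CellTiter-Glo) of KB-V1 cells treated for 72 h at 37 degrees C in phenol-red-free DMEM containing 10% FBS.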
ATXN2 expr inh: ATXN2 expression inhibition. HEK-293 ATXN2-luciferase reporter, luminescence, 24 h. Potency, µM (doses to about 57 µM), for inactives: at the highest dose activity change, negative = inhibition, most hits filed as inhibitors. 360,000 tested, 0.72% active. AID 1745845; also: % is scaled to controls: 0 for no effect and ±100 for the full control effect; nearly all actives have a fitted effect of over 55% in size
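qHTS (up to 57 uM final) was run with 24 h compound exposure of reporter cells at 37 °C. Each well was multiplexed: SteadyGlo luminescence measured ATXN2-luciferase expression after a fluorogenic Gly-Phe-AFC viability readout (25 uM final).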
S2 tox: viability counter-screen for ATXN expression inhibitors | S2 cells (HEK-293 line with an ATXN2-luciferase reporter) viability, CellTiter-Fluor protease fluorescence, 24 h | Potency, µM (titrated, usually from 56.7 µM), hits mostly cytotoxic | 400,000 tested, 0.49% active | AID 651635; also: nearly all actives have a fitted effect of over 40% in size
Starred values were filed as active, the others as inactive; i = inactive; ? = inconclusive; . = no result shown; [ ] = another dose, or the depositor's remark. Calls follow the shape of the dose curve; as a rule, active = well fitted curve in the direction sought with a large enough effect; inconclusive = small, poorly fitted or top-dose-only effect, or another doubt; inactive = no such curve, though single readings can be large; an effect the other way counts as inactive or inconclusive. Potency is read from the fitted curve at half-maximal effect.

SMILES	HT1080-NT tox	HT1080 IDH1KD tx	KB-3-1 cytotox	KB-V1 MDR tox	ATXN2 expr inh	S2 tox
Cc1c(C(=O)NCCC2=CCCCC2)oc2ccc(S(=O)(=O)N3CCC4(CC3)OCCO4)cc12	-11%	-27%	?	16µM*	?	i
CCOc1ccc(NC(=O)c2c(NCc3cccnc3)sc3c2CCCC3)cc1	.	.	i	i	27%	?
CCCN(CCC)C(=O)Cn1c(=O)n(-c2ccc(Cl)cc2)c(=O)c2c3c(sc21)CCCC3	.	.	i	i	-5%	i
COc1ccc2c(ccc[n+]2CC(=O)c2ccc(C)cc2)c1	0%	-26%	?	i	-25%	i
CC(C)NCC(=O)NC12CC3CC(CC(C3)C1)C2	2%	6%	i	21µM*	3%	i
CCOC(=O)[C@]12CCCC=C1N(Cc1cccc3ccccc13)C(=O)[C@H](CC(=O)NCc1ccc(OC)c(OC)c1)C2	?	?	?	6.5µM*	?	?
Nc1nonc1C(=O)NCCNCc1cc(Br)ccc1OCc1ccc(F)cc1	-8%	-22%	11µM*	?	.	.
CS(=O)(=O)N(CC(=O)Nc1ccccc1Sc1ccccc1)C1CCCCC1	?	?	?	5.8µM*	-13%	i
COc1ccc(N2C(=O)[C@@H]3C[C@H]2CN3Cc2cccn2-c2ccc(Cl)cn2)c(C)c1	.	.	.	.	.	i
Cc1cc(C)n(CCC(=O)N/N=C/c2ccc(O)cc2O)n1	-25%	?	i	i	?	i
CCc1ccccc1N(C)C(=O)c1cn(CC(C)C)c(=O)c2cc(OC)c(OC)cc12	.	.	i	i	-39%	?
CCc1c(C)sc(NC(=O)c2cc(-c3ccc(OC)cc3)on2)c1C#N	.	.	i	?	7%	i
CCn1c(SCC(=O)Nc2ccc(Cl)cc2)nc2nc3c(cc2c1=O)CCCC3	2%	6%	i	0.52µM*	-24%	i
Cc1ccc(-c2nnc(N3CCN(C(=O)COc4cccc(C)c4)CC3)c3ccccc23)cc1	-1%	-20%	?	?	-28%	i
O=C1CCc2cc(S(=O)(=O)Nc3ccc(Cl)c(Cl)c3)c(F)cc2N1	.	.	i	?	.	.
O=C(c1cnsn1)N1CCOc2ccc(C(O)C(c3ccccc3)c3ccccc3)cc2C1 (stereo unspecified)	.	.	.	.	.	i
Cc1ccc(S(=O)(=O)Nc2ccc(NC(=O)Nc3ccc(F)cc3F)cc2)cc1	0%	-12%	?	23µM*	5%	i
CCOC(=O)c1noc2nc(C)n(CC(=O)Nc3ccc(OC)c(Cl)c3)c(=O)c12	.	.	i	i	5%	i
Oc1ccc(Br)c(CN2CCN(c3ncc(Cc4ccccc4)cn3)CC2)c1	?	?	21µM*	18µM*	.	.
CC1CCN(CCCCOc2ccc([N+](=O)[O-])cc2)CC1	0%	9%	i	i	-20%	i
Cc1ccc(-c2noc(C3CCN(C(=O)Nc4ccc(C#N)cc4)CC3)n2)o1	-16%	?	?	2.6µM*	-24%	i
C=CCn1c(-c2oc3nc(-c4ccccc4)cc(-c4ccccc4)c3c2N)n[nH]c1=S	3%	5%	i	9.2µM*	6%	.
Cc1ccccc1[C@@]1(C)ON(c2ccccc2C(F)(F)F)C1=O	-2%	-1%	?	i	?	?
Clc1ccc(-n2ncc3c(NCc4ccccn4)ncnc32)cc1	-3%	-10%	i	23µM*	70%	i
CN(C)CCCNc1cc(C(C)(C)C)nc2c(-c3ccccc3)cnn12	21µM*	?	i	i	8%	i
COc1ccc(N=Nc2c(C)[nH][nH]c2=O)cc1	-3%	-10%	?	23µM*	6%[11.3 µM]	i
COC(=O)CCC(NC(=O)OCc1ccccc1)C(=O)NC(CC(C)C)C(=O)OC (stereo unspecified)	-17%	-15%	i	i	-3%	i
